# Assay results as given in the supplement of paper PMC9023506.
# Where a name gives a salt, the structure may show the parent alone.
# Assays:
# Conditions in all cases: 10 µM; exposure time: 3 h pre-incubation + 3 h imaging
# [1] = tested on: Danio rerio larvae (5 dpf); experiment: activity during first hour (no stimuli), difference vs DMSO (percentage points (treated minus DMSO)); higher = more of the behaviour than the DMSO vehicle control
# How it was run: (§1)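 Library drugs were diluted 1000× from DMSO stocks into egg water to reach 10 µM and applied to 5-dpf wild-type zebrafish larvae in 96-well ProxiPlates, 48 larvae per drug. The larvae stayed exposed for 3 h before imaging and for the 3 h of imaging at 28.5 °C. Behaviour scores, given in percentage points, are the treated mean minus the vehicle mean for movement and upper-half location.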
# [2] = tested on: Danio rerio larvae (5 dpf); experiment: optomotor response to green moving lines, difference vs DMSO (percentage points (treated minus DMSO)); higher = more of the behaviour than the DMSO vehicle control
# How it was run: as §1
# [3] = tested on: Danio rerio larvae (5 dpf); experiment: startle response to 20-s acoustic pulses, difference vs DMSO (percentage points (treated minus DMSO)); higher = more of the behaviour than the DMSO vehicle control
# How it was run: as §1
# [4] = tested on: Danio rerio larvae (5 dpf); experiment: optomotor response to fast red moving lines, difference vs DMSO (percentage points (treated minus DMSO)); higher = more of the behaviour than the DMSO vehicle control
# How it was run: as §1
# [5] = tested on: Danio rerio larvae (5 dpf); experiment: habituation to 1-s acoustic pulses, difference vs DMSO (percentage points (treated minus DMSO)); higher = more of the behaviour than the DMSO vehicle control
# How it was run: as §1
# [6] = tested on: Danio rerio larvae (5 dpf); experiment: activity during period 15 (no stimuli), difference vs DMSO (percentage points (treated minus DMSO)); higher = more of the behaviour than the DMSO vehicle control
# How it was run: as §1
# [7] = tested on: Danio rerio larvae (5 dpf); experiment: optomotor response to blue moving lines, difference vs DMSO (percentage points (treated minus DMSO)); higher = more of the behaviour than the DMSO vehicle control
# How it was run: as §1
# [8] = tested on: Danio rerio larvae (5 dpf); experiment: excitability to 1-s acoustic pulses, difference vs DMSO (percentage points (treated minus DMSO)); higher = more of the behaviour than the DMSO vehicle control
# How it was run: as §1
# [9] = tested on: Danio rerio larvae (5 dpf); experiment: optomotor response to red moving lines, difference vs DMSO (percentage points (treated minus DMSO)); higher = more of the behaviour than the DMSO vehicle control
# How it was run: as §1
smiles,measurement,setting,value
COc1cc2nccc(Oc3ccc(NC(=O)C4(C(=O)Nc5ccc(F)cc5)CC4)cc3)c2cc1OC,activity during first hour,[1],20
same,optomotor response to green moving lines,[2],9.65
same,startle response to 20-s acoustic pulses,[3],-5.31
same,optomotor response,[4],-16.9
Nc1nc(Cl)nc2c1ncn2[C@@H]1O[C@H](CO)[C@@H](O)[C@@H]1F [Clofarabine],habituation to 1-s acoustic pulses,[5],-0.305
same,activity during period 15,[6],-4.3
same,activity during first hour,[1],-3.77
same,optomotor response to blue moving lines,[7],4.47
CNCc1ccc(-c2[nH]c3cc(F)cc4c3c2CCNC4=O)cc1 [Rucaparib camsylate],excitability to 1-s acoustic pulses,[8],12.5
same,optomotor response to red moving lines,[9],2.5
same,activity during first hour,[1],-13.6
CN(C)CCc1c[nH]c2ccc(C[C@H]3COC(=O)N3)cc12 [Zolmitriptan],excitability to 1-s acoustic pulses,[8],3.25
same,activity during first hour,[1],7.82
same,optomotor response to green moving lines,[2],6.88
CCc1ccc(CCOc2ccc(CC3SC(=O)NC3=O)cc2)nc1 (configuration not stated) [Pioglitazone hydrochloride],optomotor response to red moving lines,[9],-7.97
same,activity during period 15,[6],-0.879
same,activity during first hour,[1],-5.36
CN(C)CC/C=C1/c2ccccc2COc2ccc(CC(=O)O)cc21 [Olopatadine hydrochloride],activity during period 15,[6],-6.62
same,activity during first hour,[1],-0.591
same,optomotor response to blue moving lines,[7],-0.0571
same,optomotor response to green moving lines,[2],5.77
CC(c1cc2ccccc2s1)N(O)C(N)=O (configuration not stated) [Zileuton],excitability to 1-s acoustic pulses,[8],4.34
same,activity during first hour,[1],-0.123
same,optomotor response to blue moving lines,[7],-7.52
same,startle response to 20-s acoustic pulses,[3],-2.9
same,optomotor response,[4],-16.8
CC(=O)O[C@]1(C(C)=O)CC[C@H]2[C@@H]3C=C(C)C4=CC(=O)CC[C@]4(C)[C@H]3CC[C@@]21C [Megestrol Acetate],optomotor response to red moving lines,[9],3.71
same,activity during first hour,[1],-14.3
same,optomotor response,[4],-10.3
CCN(CC)CCNC(=O)c1c(C)[nH]c(/C=C2\C(=O)Nc3ccc(F)cc32)c1C [Sunitinib malate],habituation to 1-s acoustic pulses,[5],4.25
same,optomotor response to red moving lines,[9],-0.697
same,activity during first hour,[1],-14.4
same,optomotor response to green moving lines,[2],-7.59
same,startle response to 20-s acoustic pulses,[3],-2.32
CCOc1nc2cccc(C(=O)O)c2n1Cc1ccc(-c2ccccc2-c2noc(=O)[nH]2)cc1 [Azilsartan],activity during first hour,[1],3.52
CN1CCC[C@@H]1Cc1c[nH]c2ccc(CCS(=O)(=O)c3ccccc3)cc12 [Eletriptan hydrobromide],optomotor response to red moving lines,[9],4.39
same,activity during first hour,[1],4.26
same,optomotor response to green moving lines,[2],6.81
Cc1nnc(C(C)C)n1C1C[C@H]2CC[C@@H](C1)N2CC[C@H](NC(=O)C1CCC(F)(F)CC1)c1ccccc1 (stereo in doubt) [Maraviroc],excitability to 1-s acoustic pulses,[8],8.65
same,activity during first hour,[1],-3.61
same,optomotor response to blue moving lines,[7],-0.85
same,startle response to 20-s acoustic pulses,[3],-4.61
Nc1ncn([C@H]2C[C@H](O)[C@@H](CO)O2)c(=O)n1 [Decitabine],optomotor response to red moving lines,[9],-3.68
same,activity during first hour,[1],0.325
same,optomotor response to blue moving lines,[7],-0.954
same,optomotor response to green moving lines,[2],0.0025
CCc1nc(N)nc(N)c1-c1ccc(Cl)cc1 [Pyrimethamine],activity during first hour,[1],-0.915
same,optomotor response to green moving lines,[2],6.72
CC(=O)NC[C@H]1CN(c2ccc(N3CCOCC3)c(F)c2)C(=O)O1 [Linezolid],excitability to 1-s acoustic pulses,[8],7.52
same,activity during period 15,[6],-1.07
same,activity during first hour,[1],3.81
same,optomotor response to blue moving lines,[7],-4.03
same,optomotor response to green moving lines,[2],5.36
Cc1c(-c2ccc(O)cc2)n(Cc2ccc(OCCN3CCCCCC3)cc2)c2ccc(O)cc12 [Bazedoxifene acetate],activity during first hour,[1],-12.7
same,optomotor response to green moving lines,[2],-2.2
N[C@@H]1[C@H]2CN(c3nc4c(cc3F)c(=O)c(C(=O)O)cn4-c3ccc(F)cc3F)C[C@@H]12 [Trovafloxacin mesylate],activity during first hour,[1],5.81
same,optomotor response to blue moving lines,[7],14.1
same,optomotor response,[4],-4.84
CC(=O)O[C@H]1C(=O)[C@@]2(C)[C@H]([C@H](OC(=O)c3ccccc3)[C@]3(O)C[C@H](OC(=O)[C@H](O)[C@@H](NC(=O)c4ccccc4)c4ccccc4)C(C)=C1C3(C)C)[C@]1(OC(C)=O)CO[C@@H]1C[C@@H]2O [Taxol],excitability to 1-s acoustic pulses,[8],-0.779
same,activity during first hour,[1],1.84
same,optomotor response to green moving lines,[2],-4.62
same,optomotor response,[4],-16.4
NS(=O)(=O)Cc1noc2ccccc12 [Zonisamide],optomotor response to red moving lines,[9],13
same,activity during first hour,[1],3.75
same,optomotor response to blue moving lines,[7],3.89
same,optomotor response,[4],-0.856
Nc1cccc2c1CN(C1CCC(=O)NC1=O)C2=O (configuration not stated) [Lenalidomide],optomotor response to red moving lines,[9],6.24
same,activity during period 15,[6],4.34
same,activity during first hour,[1],-5.68
same,startle response to 20-s acoustic pulses,[3],-5.01
CN1CC[C@@H](NC(=O)Nc2ccc(C#N)cc2)C[C@@H]1c1nc2ccccc2[nH]1,optomotor response to red moving lines,[9],-0.356
same,activity during first hour,[1],-8.92
same,optomotor response to blue moving lines,[7],3.76
same,optomotor response to green moving lines,[2],-5.63
COc1ccccc1OCC(O)CN1CCN(CC(=O)Nc2c(C)cccc2C)CC1 (configuration not stated) [Ranolazine dihydrochloride],activity during first hour,[1],10.4
Cn1nnc2c(C(N)=O)ncn2c1=O [Temozolomide],optomotor response to red moving lines,[9],2.24
same,activity during first hour,[1],7.11
same,optomotor response to blue moving lines,[7],3.81
same,optomotor response to green moving lines,[2],-1.84
same,optomotor response,[4],-10.8
CCOc1cc(CC(=O)N[C@@H](CC(C)C)c2ccccc2N2CCCCC2)ccc1C(=O)O [Repaglinide],activity during first hour,[1],5.41
NC(=O)N1c2ccccc2C=Cc2ccccc21 [Carbamazepine],activity during first hour,[1],-2.68
same,optomotor response to blue moving lines,[7],12.9
Cc1ccc(-c2cc(C(F)(F)F)nn2-c2ccc(S(N)(=O)=O)cc2)cc1 [Celecoxib],excitability to 1-s acoustic pulses,[8],6.46
same,optomotor response to red moving lines,[9],-3.89
same,activity during period 15,[6],3.28
same,activity during first hour,[1],-5.35
C[C@]12CC[C@@H]3c4ccc(O)cc4C[C@@H](CCCCCCCCC[S+]([O-])CCCC(F)(F)C(F)(F)F)[C@H]3[C@@H]1CC[C@@H]2O (some centres not stated),excitability to 1-s acoustic pulses,[8],2.14
same,activity during first hour,[1],7.08
same,optomotor response to blue moving lines,[7],6.07
same,startle response to 20-s acoustic pulses,[3],0.769
same,optomotor response,[4],3.52
